Only some compounds are listed: those with a hit (about 9.4% of all), similar ones and a draw of the others.
ALDH1A1 block: qHTS Assay for Inhibitors of Aldehyde Dehydrogenase 1 (ALDH1A1) | Potency, µM (series often up to 75.3 µM), most hits filed as inhibitors | Purified ALDH1A1, NADH fluorescence, propionaldehyde substrate | hit rate 7.3% among 220,000 | AID 1030, 2008; active means well fitted inhibition curve with a large enough effect, not every such curve was filed as active; inconclusive means small, poorly fitted or top-dose-only effect, or another doubt; inactive means no such curve, though single readings can be large or run the other way
HTT cytoprotect: qHTS Multiplex Assay to Identify Dual Action Probes in a Cell Model of Huntington: Cytoprotection (ATP) | Potency, µM (series often up to 56.4 µM), usual class: activators | hit rate 0.14% among 230,000 | PC12 HTT-Q103 induced, cytoprotection, ATP luminescence, 40 h | AID 1471, 2008; further: nearly all actives have a fitted effect of over 45% in size
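Huntington model: PC12 line, ecdysone-inducible HTTQ103 exon1–GFP, tebufenozide 100 nM. Test articles in a dose series. Endpoint luminescence from cellular ATP.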
HPGD block: qHTS Assay for Inhibitors of HPGD (15-Hydroxyprostaglandin Dehydrogenase). 15-hydroxyprostaglandin dehydrogenase [NAD(+)] (Homo sapiens), P15428. purified HPGD, NADH fluorescence kinetic, PGE2 substrate. Potency, µM, usual class: inhibitors. hit rate 4.3% among 150,000. AID 894, 2007; active means well fitted inhibition curve with a large enough effect, not every such curve was filed as active; inconclusive means small, poorly fitted or top-dose-only effect, or another doubt; inactive means no such curve, though single readings can be large or run the other way
Target sequence (P15428 whole entry, looked up): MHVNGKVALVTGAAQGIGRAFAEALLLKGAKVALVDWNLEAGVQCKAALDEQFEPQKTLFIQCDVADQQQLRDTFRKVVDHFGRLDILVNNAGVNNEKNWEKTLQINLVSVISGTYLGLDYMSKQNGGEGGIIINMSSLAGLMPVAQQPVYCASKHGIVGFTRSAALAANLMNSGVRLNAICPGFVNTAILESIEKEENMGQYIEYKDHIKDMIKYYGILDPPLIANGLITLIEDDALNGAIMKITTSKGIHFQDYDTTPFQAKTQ
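20 nM HPGD preincubated 15 min at room temperature with compound in 50 mM Tris-HCl pH 8, 0.01% Tween 20. Started with 1 mM NAD+ and 30 uM prostaglandin E2; NADH fluorescence (360/450 nm) read 5 times over 30-s intervals, last minus first.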
IMPase cell inh: qHTS Assay for Identifying the Cell-Membrane Permeable IMPase Inhibitors; Inositol monophosphatase 1 (Rattus norvegicus), P97697; CHO-M1 cells, IP1 accumulation, HTRF TR-FRET ratio; inhibition (IP1 accumulation), % at 46.1 µM; 120,000 tested, under 10 active; AID 901, 2007; active means well fitted curve in the direction sought with a large enough effect in the signal ratio, not every such curve was filed as active; inconclusive means small, poorly fitted or top-dose-only effect, or a change in a side signal; inactive means no such curve, though single readings can be large or run the other way; the % refers to the signal ratio;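 further: cells stimulated with carbachol in lithium chloride buffer; higher means more IMPase inhibition seen as more IP1 and lower FRET ratio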
Target sequence (P97697 whole entry, looked up): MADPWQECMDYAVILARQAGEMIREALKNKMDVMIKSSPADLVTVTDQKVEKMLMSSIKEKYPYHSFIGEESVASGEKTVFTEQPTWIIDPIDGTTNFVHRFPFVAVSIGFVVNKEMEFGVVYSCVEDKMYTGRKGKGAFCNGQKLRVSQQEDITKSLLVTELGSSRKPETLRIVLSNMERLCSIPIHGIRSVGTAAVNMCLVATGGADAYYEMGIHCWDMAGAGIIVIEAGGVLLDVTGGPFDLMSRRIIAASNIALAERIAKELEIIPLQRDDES
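The IP-One HTRF competitive assay in carbachol-stimulated CHO-M1 cells quantifies cellular IP1. Compounds spanned up to 46 uM final, and activity is expressed as AC50 from concentration-response fits of the ratio and donor data.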
HTT aggregate: qHTS Multiplex Assay to Identify Dual Action Probes in a Cell Model of Huntington: Aggregate Formation (GFP); AID 1688, 2009; hit rate 1.1% among 220,000; PC12 HttQ103-GFP aggregates, Acumen cytometry, 40 h; Potency, µM (highest dose often 46.1 µM), actives largely listed as inhibitors; further: nearly all actives have a fitted effect of over 60% in size
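Steps: seed 1500 PC12 HTTQ103-GFP cells/well; add tebufenozide, 100 nM final; add compound titration; add ATPLite reagent; quantify GFP aggregates by laser scanning cytometry.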
IMPase Li inh: qHTS Assay for Identifying the Cell-Membrane Permeable IMPase Inhibitors: Potentiation with Lithium; hit rate 0.35% among 210,000; AID 1457, 2008; CHO-M1 cells, IP1 TR-FRET (IP-One), carbachol + lithium; Potency, µM (top dose mostly 59.4 µM), hits mostly inhibitors;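 further: IP1 builds up when IMPase is blocked and the TR-FRET signal falls; nearly all actives have a fitted effect of over 50% in size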
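Steps: plate 2000 CHO-M1 cells per well and culture 16–30 h; add compound and lithium; incubate 30 min, 37C; add d2-IP1 tracer and Eu cryptate anti-IP1 antibody in lysis buffer; read after 10 min at room temperature.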
Hits are given with their value; 0 = inactive; ? = inconclusive; - = no result given; [ ] = dose if it differs, or a comment. Unless noted, the call rests on the fitted dose curve; in most records, active means well fitted curve in the direction sought with a large enough effect; inconclusive means small, poorly fitted or top-dose-only effect, or another doubt; inactive means no such curve, though single readings can be large; an effect the other way counts as inactive or inconclusive.

SMILES	ALDH1A1 block	HTT cytoprotect	HPGD block	IMPase cell inh	HTT aggregate	IMPase Li inh
O=C1NC(=S)S/C1=C\c1ccc(SCc2ccco2)o1	0.89µM	0[10 µM]	7.1µM	-	0	0
O=C1C(Cl)=C(Nc2ccc(S(=O)(=O)Nc3ccccn3)cc2)C(=O)c2ccccc21	0.63µM	0[10 µM]	2.8µM	-	-	0
CC12CCC(c3c(C(=O)O)nn(-c4ccccc4)c31)C2(C)C (stereo not drawn)	0	0	0	0	0	0
C[C@H](O)Cn1cnc2c1c(=O)n(C)c(=O)n2C	0	0	0	0	0	0
Cc1ccc(S(=O)(=O)NN=C2CCN(Cc3ccccc3)CC2)cc1	3.55µM	-	0	-	0	0
COc1ccc(/C=C2\C(=O)ON=C2c2cccc([N+](=O)[O-])c2)cc1	17.8µM	0	-	-	0	0
Cc1ccc(NC(=O)COC(=O)C2(c3ccc(Cl)cc3)CCCC2)cc1	10µM	0[10 µM]	0	-	0	0
O=C(CCC1N=C2c3ccccc3N=C(SCC(=O)Nc3ccccc3F)N2C1=O)NCc1ccccc1 (stereo not drawn)	-	-	-	0	-	-
COC(=O)CN1C(=S)N(c2ccc(Cl)cc2)C(=O)C1CC(=O)Nc1ccc(Cl)cc1 (stereo not drawn)	0	0	32µM	0	0	0
COc1ccc(COC2OC[C@]3(C)[C@H]4C5=C(CN3C(=O)OC(C)(C)C)[C@H](C)C(CO)C(CO)C5CC[C@@H]24)cc1 (stereo partly drawn)	0	0	0	-	-	0
CCn1c(SCC(=O)NCc2ccco2)nnc1-c1ccncc1	0	0[10 µM]	-	-	0	0
Cc1cc(C)n(-c2ncnc3ccccc23)n1	0	0	-	-	0	0
COc1ccccc1Cn1c(=O)c2ccccc2n2c(SCc3csc(C)n3)nnc12	?	0	0	0	0	0
CCCCc1nc2c(c3c1CC(C)OC3)CN(CCOc1ccccc1)CC2 (stereo not drawn)	0[13.5 µM]	0[10 µM]	-	-	-	-
COc1cc2[nH]c3c(N4CCN(c5ccccn5)CC4)ncnc3c2cc1OC	?	0[0.074 µM]	?	0	20µM	0
Cc1cccc(-n2c(-c3ccoc3C)n[nH]c2=S)c1	0	0[10 µM]	25.1µM	-	?	0
CN1CCN(C(=O)C2=C[C@@H](c3ccccc3)C[C@@H](OCc3ccc(CO)cc3)O2)CC1	13µM	0[10 µM]	-	-	0[9.22 µM]	0
CCOC(=O)/C(C(=O)Nc1ccccc1Cl)=C1/NC(C)(C)Cc2ccccc21	14µM	0[10 µM]	0	0	0	0
NC(=O)NC(N)=O	0	0	0	-	-	0
C/C(=N\NS(=O)(=O)c1ccccc1)c1ccc2c(c1)OCO2	?	0	-	-	0	0
COC(=O)CCSc1nc2sc3c(c2c(=O)n1Cc1ccccc1)CCC(C(C)(C)C)C3 (stereo not drawn)	-	-	-	0	-	-
CCN(CC)S(=O)(=O)c1ccc(S(=O)(=O)N(Cc2ccccn2)Cc2ccco2)cc1	1.8µM	0[10 µM]	0	0	?	0
Cc1ccc(OCCOCCn2c(-c3ccc(Cl)cc3)nc3ccccc3c2=O)cc1	-	-	-	0	-	-
C#CCNC(=O)C1=C[C@H](c2ccc(C(F)(F)F)cc2)C[C@H](OCc2ccc(CO)cc2)O1	28µM	0[10 µM]	-	-	0[9.22 µM]	0
COc1ccccc1N1C(=N)S/C(=C\c2ccc(-c3ccccc3C(=O)O)o2)C1=O	?	-	25µM	-	0	0
SMILES	ALDH1A1 block	HTT cytoprotect	HPGD block	IMPase cell inh	HTT aggregate	IMPase Li inh
Cc1cccc(NC(=O)c2cccc3c2-c2ccccc2C3=O)n1	0	0	-	-	0	0
O=C(NCc1ccccc1Cl)c1ccc2c(c1)SC1=NS(=O)(=O)CCN12	4.5µM	0	-	-	0	0
O=C(Nc1cccc(O)c1)c1cc2nc(-c3ccc(Br)cc3)cc(C(F)(F)F)n2n1	-	-	-	0	-	-
CC(=O)C1=C(C)NC(SCC(=O)c2ccc(Cl)cc2)=C(C#N)C1CC(C)C (stereo not drawn)	14µM	0	0	?	?	?
COc1ccc(C(=O)N(Cc2ccco2)Cc2cccs2)c(O)c1	12.6µM	0[10 µM]	?	0	0	0
COC(=O)[C@@H](NC(=O)NCc1cccs1)C(C)C	0	0[0.074 µM]	0	0	0	0
COc1cccc(-n2c(CN3CCN(c4ccccc4)CC3)nc3ccc([N+](=O)[O-])cc3c2=O)c1	28µM	0[10 µM]	0	-	0	0
Cc1ccc(C(=O)NC(C#N)=C(Cl)Cl)cc1	?	-	-	-	-	0
COC(=O)NC(/C(C(=O)OC)=C(\C)NCc1ccccc1)c1cccc(F)c1 (stereo not drawn)	0[13.5 µM]	0[10 µM]	-	-	-	-
Cc1ccc(-c2n[nH]c(=S)n2/N=C/c2cccs2)cc1	?	0[10 µM]	12.6µM	0	0	0
CCOC(=O)CC1C(=O)NCCN1c1nc2ccc(C)cn2c(=O)c1/C=C1\SC(=S)N(C(C)CC)C1=O (stereo not drawn)	1.4µM	0[10 µM]	-	-	0[9.22 µM]	-
Cc1cc(C(=O)COC(=O)c2cccn2C)c(C)n1Cc1ccco1	25µM	0	-	-	?	0
O=C(/C=C/c1ccccc1)N1CCN(c2c(Cl)cccc2[N+](=O)[O-])CC1	?	0[10 µM]	14.1µM	-	?	0
Cc1ccccc1NC(=O)CCC(=O)OCC(=O)c1cccc([N+](=O)[O-])c1	0	0[10 µM]	-	-	0[9.22 µM]	0
CCOC(=O)CCN1C(=O)[C@H]2[C@H]3[C@H](O)[C@H](O)C/C(=N/O[C@@H]4O[C@@H](COC(C)=O)[C@@H](OC(C)=O)[C@@H](OC(C)=O)[C@H]4OC(C)=O)[C@@H]3CC[C@@H]2C1=O	0[13.5 µM]	0[10 µM]	-	-	-	-
CCCCC/C=C\C/C=C\C/C=C\C/C=C\CCCCCC(=O)NCC(=O)O	0	0	0	-	-	0
COc1cc(NS(C)(=O)=O)ccc1Cc1c2ccccc2nc2ccccc12	0	-	0	-	-	0
COc1ccc(C(C[N+](=O)[O-])c2c(-c3ccccc3)cc3ccccn23)cc1 (stereo not drawn)	?	0	28µM	0	0	0
COC(=O)c1ccc(C(NC(=O)OCc2ccccc2)/C(F)=C/[C@@H](C)C(=O)NCCN2CCOCC2)cc1 (stereo partly drawn)	0	0	0	-	-	0
Nc1ncnc(NCc2ccccc2)c1[N+](=O)[O-]	0	-	0	-	11.2µM	0
CCCCCCC(O)C/C=C/CCCCCCCC(=O)O (stereo not drawn)	-	0	-	-	0	-
CC1CCCN(c2ccc(C(=O)Nc3nnc(C4CC4)s3)cc2[N+](=O)[O-])C1 (stereo not drawn)	2.8µM	0[10 µM]	0	-	0	0
CN1CCN(c2ncnc3ccc(-c4ccoc4)cc23)CC1	?	0	-	-	-	0
CCCn1c(NC(=O)c2cccc(S(=O)(=O)N3CCCC3)c2)nc2ccccc21	?	0[0.074 µM]	0	0	11µM	0
O=C(COC(=O)c1cnc(Cl)c(Cl)c1)NCCC1=CCCCC1	13µM	0	-	-	0	0
CCCCCn1c(NC(=O)c2ccco2)c(S(=O)(=O)c2ccc(C)cc2)c2nc3ccccc3nc21	?	0	?	?	?	11µM
CCOc1ccc(C=NC23CN4CN(CN(C4)C2)C3)cc1	20µM	0[0.074 µM]	0	0	0	0

High-throughput results deposited in PubChem BioAssay by National Center for Advancing Translational Sciences (NCATS).
